Screening data: PubChem, National Center for Advancing Translational Sciences (NCATS)
An excerpt weighted towards active compounds, which were near 9.3% of everything screened.
ELG1 genotox: induces genotoxicity in HEK293T cells with luciferase-tagged ELG1; HEK293T ELG1-luciferase reporter, luminescence, 16 h; Potency, µM (titrated, usually from 46 µM), for the others: at the top dose activity change, positive = activation, most hits filed as activators; 330,000 compounds, 1.3% hits; AID 504466; further: % of control where 0% means no effect; nearly all actives have a fitted effect of over 60% in size
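Genotoxic stress is detected as increased luminescence from luciferase-tagged ELG1 in HEK293T cells, measured with ONE-Glo after a 16 hr treatment at 37 °C.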
NPC1 promoter act: activators of NPC1 promoter; Huh7 NPC1 promoter luciferase reporter, 24 h; Potency, µM (series often up to 9.22 µM), for the others: top-dose activation, most hits filed as activators; 320,000 compounds, 2.4% hits; AID 485313; further: % of control where 0% means no effect; nearly all actives have a fitted effect of over 60% in size
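In 1536-well qHTS, Huh7 cells harboring an NPC1 promoter–luciferase construct received compound for 24 h; activation was quantified by luminescence following luciferase reagent addition.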
Rab9 promoter act: activators of Rab9 promoter | AID 485297 | 320,000 compounds, 2.8% hits | Huh7 Rab9 promoter-luciferase reporter, luminescence, 24 h | Potency, µM (series often up to 9.22 µM), for inactives: at the highest dose activation, negative = inhibition, usual class: activators; further: % of control where 0% means no effect; nearly all actives have a fitted effect of over 60% in size
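Cells were plated at 1500 per well in reduced-serum medium with 10% FBS and left 2 h. Compound in DMSO was then added for 24 h at 37 °C. Reporter signal was read by luminescence after 10 min with luciferase detection reagent.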
SMN2 splice up: increases expression of the SMN2 splice variant | 210,000 compounds, 2.8% hits | HEK293 SMN2-luciferase splicing reporter, luminescence, 30-36 h | AID 1458 | Potency, µM (titrated, usually from 46.1 µM), for the others: top-dose activity change, positive = activation, actives largely listed as activators; further: % of control where 0% means no effect; nearly all actives have a fitted effect of over 55% in size
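HEK293 cells carry an SMN2 […]–luciferase reporter in which exon 7 inclusion puts luciferase in frame. Cells were plated 10-12 h before compound addition, then incubated 30-36 h at 37C. ONE-Glo luminescence was read; sodium butyrate at 4.5 mM final served as control.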
FLuc counter: firefly luciferase modulation, counter-screen for miR-21 project; purified FLuc, Km substrates, luminescence inhibition; Potency, µM (highest dose often 57.5 µM), without a hit: top-dose activity change, negative = inhibition, most hits filed as inhibitors; 360,000 compounds, 6.9% hits; AID 588342; P08659;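 further: plate controls were vehicle for no effect and reference inhibitor for full effect; nearly all actives have a fitted effect of over 55% in size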
Target sequence (P08659 whole entry, looked up): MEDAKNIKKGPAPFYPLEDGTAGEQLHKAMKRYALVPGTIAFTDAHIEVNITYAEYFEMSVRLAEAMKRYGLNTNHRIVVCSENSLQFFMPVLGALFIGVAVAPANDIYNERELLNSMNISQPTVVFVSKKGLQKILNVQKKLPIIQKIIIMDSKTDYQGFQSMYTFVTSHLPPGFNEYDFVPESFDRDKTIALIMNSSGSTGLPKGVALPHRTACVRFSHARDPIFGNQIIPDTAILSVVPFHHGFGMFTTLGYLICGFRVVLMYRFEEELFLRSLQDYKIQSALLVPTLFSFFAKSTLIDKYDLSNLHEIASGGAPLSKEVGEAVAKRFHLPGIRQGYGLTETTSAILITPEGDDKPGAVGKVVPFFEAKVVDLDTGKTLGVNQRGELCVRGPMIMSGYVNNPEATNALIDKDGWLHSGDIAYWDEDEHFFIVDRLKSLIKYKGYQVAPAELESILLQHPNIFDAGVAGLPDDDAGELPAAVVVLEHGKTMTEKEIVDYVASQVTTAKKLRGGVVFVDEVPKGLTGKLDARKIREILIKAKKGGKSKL
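Purified P. pyralis luciferase (10nM final) with 10uM D-luciferin and 10uM ATP (Km levels) in 50mM Tris acetate pH 7.5, 10mM Mg acetate, 0.01% Tween-20, 0.05% BSA; qHTS 6-point titration, ~60 µM downward; luminescence read.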
ELG1 DNA repair: inhibitors of ELG1-dependent DNA repair in HEK293T cells. HEK293T ELG1-luciferase reporter, luminescence, 16 h; DNA damage induced by 5-fluorouridine. Potency, µM (titrated, usually from 46.1 µM), for inactives: at the top dose activity change, negative = inhibition, usual class: inhibitors. AID 504467. 330,000 compounds, 2.3% hits; further: on the % scale 0 is the no-effect control and ±100 the full control effect; nearly all actives have a fitted effect of over 55% in size
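Step one: seed 2,000 cells per well. Step two: pin-transfer compound or DMSO alongside 5-fluorouridine. Step three: incubate 16 hr, 37 °C, 5% CO2. Step four: add ONE-Glo, wait 30 min, read luminescence.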
* = called active by the depositor; ? = inconclusive; / = not tested or not shown; [ ] = dose if it differs, or a comment. The call rests on the fitted dose curve; in most records, active means well fitted curve in the direction sought with a large enough effect; inconclusive means small, poorly fitted or top-dose-only effect, or another doubt; inactive means no such curve, though single readings can be large; an effect the other way counts as inactive or inconclusive. Potency means the concentration at half of the fitted maximal effect.

SMILES	ELG1 genotox	NPC1 promoter act	Rab9 promoter act	SMN2 splice up	FLuc counter	ELG1 DNA repair
CCOC(=O)c1ccc(NC(=O)CSc2nnc(NC(=O)c3ccc(S(=O)(=O)N4CCOCC4)cc3)s2)cc1	9%	11%	3%	?	1.7µM*	?
O=C(Nc1ccc(N2CCOCC2)cc1)c1cc2c(s1)CCCC2	11%	10%	2%	-12%	?	10%
N#Cc1c(NC(=O)CSC2=NCCS2)sc2c1CCCC2	-5%	1%	-1%	-24%	-18%	?
COc1ccccc1-c1nn2c(-c3ccco3)nnc2s1	18µM*	?	?	24%	5.4µM*	?
O=C(CSc1nnc(NC(=O)c2ccc(F)cc2)s1)NCc1ccco1	?	1.6µM*	3.5µM*	/	1.9µM*	?
Cc1sc(NC(=O)c2ccco2)nc1-c1ccccc1	?	3.5µM*	1.6µM*	4.5µM*	2.1µM*	?
CC(=O)c1cccc(NS(=O)(=O)c2ccc(N/C=C\C(=O)c3ccc(C)cc3)cc2)c1	2%	-13%	-4%	-23%	5%	?
Cc1cccc(NC(=O)CCn2nc(C)cc2C)c1	-2%	-2%	3%	-11%	1%	13%
CCCC(=O)NC(c1ccc(OC)cc1)c1ccc2cccnc2c1O (stereo unspecified)	3%	-23%	-57%	/	-1%	?
CSc1ccc(-c2nc3cnccn3c2Nc2ccc3c(c2)OCO3)cc1	-1%	0%	-4%	-2%	19µM*	14%
CCOC(=O)c1c(N)n(-c2ccc(N)cc2)c2nc3ccccc3nc12	-5%	-3%	2%	-8%	1%	9.2µM*
CC(C)Nc1nc(Cl)nc(Nc2ccccc2)n1	?	28%	13%	/	?	?
Cn1ncc(N=Cc2ccccc2)c1C(N)=O	2%	-1%	12%	/	-1%	13%
CCc1ccc(S(=O)(=O)Nc2cc(-c3cn4ccccc4n3)ccc2C)cc1	/	/	/	9%	?	/
COCC(=O)N(Cc1cc2cc(C)ccc2[nH]c1=O)c1cccc(C)c1C	-2%	-1%	-4%	/	1%	0%
CC(C)(C)c1nnc(NC(=S)Nc2ccccc2)s1	?	3.5µM*	3.2µM*	13µM*	9.5µM*	?
CCOc1ccc(N2C(=O)CC(SC(=NC)Nc3ccc4c(c3)OCO4)C2=O)cc1 (stereo unspecified)	-9%	-3%	-7%	17%	-2%	26µM*
O=S(=O)(c1ccccc1)c1nc(-c2cccc(Cl)c2)oc1NCc1ccccc1	/	/	/	15%	1%	/
O=C(C1CCN(c2nc3ccccc3[nH]2)CC1)N1CCN(c2cccc(Cl)c2)CC1	/	/	/	/	1%	/
Cc1ccc(NC(=O)CN2CCN(S(=O)(=O)c3ccc(C(C)C)cc3)CC2)cc1F	/	/	/	/	4%	/
Cc1nn(Cc2ccccc2Cl)c(C)c1NC(=O)c1noc2c1CCCCC2	2%	6%	-4%	-27%	?	-13%
CC(=O)c1c(C)[nH]c(C(=O)Nc2ccc(C)cc2Br)c1C	?	3.5µM*	0.89µM*	/	?	?
O=C(c1cccc(N2C(=O)c3ccccc3C2=O)c1)N1CCCC(C(F)(F)F)C1 (stereo unspecified)	-2%	-1%	-2%	/	-1%	1%
O=C(OCc1nnc(-c2ccccc2)o1)c1ccc2c(c1)OCCO2	4%	18%	10%	5%	?	?
O=C(NC(=S)Nc1cnc2ccccc2c1)c1ccccc1	?	?	3.5µM*	11µM*	7.6µM*	?
SMILES	ELG1 genotox	NPC1 promoter act	Rab9 promoter act	SMN2 splice up	FLuc counter	ELG1 DNA repair
O=C(O)C(=Cc1ccnc2ccccc12)C(=O)O	/	/	/	-5%[9.22 µM]	/	/
COc1ccc(NC(=O)c2coc(=O)c3ccccc23)cc1OC	/	/	/	?	4%	/
CC(c1ccccc1)C(NC(=O)OCC1c2ccccc2-c2ccccc21)C(=O)O (stereo unspecified)	2%	-1%	-1%	/	0%	27%
Cc1cc(C)n(-c2nc(NCCCO)c3c4c(sc3n2)CCCC4)n1	6%	20%	16%	-48%	21µM*	?
Cc1ccc2nc(N/N=C/c3ccccc3C#N)nc(-c3ccccc3)c2c1	-6%	1%	7%	-8%	11µM*	21µM*
O=C(NCc1ccco1)C(c1cccs1)N(C(=O)C1COc2ccccc2O1)c1cccc(O)c1 (stereo unspecified)	-12%	1%	-7%	-26%	8%	13µM*
O=C(NCc1ccco1)/C(=C\C=C\c1ccccc1)NC(=O)c1ccccc1Br	-15%	-1%	2%	-10%	27µM*	23µM*
O=C(CN1CCN(S(=O)(=O)c2ccc(F)cc2)CC1)Nc1ccccc1C(=O)NC1CC1	-1%	0%	-2%	/	5%	-7%
O=C(O)c1cccc(COc2ccccc2Cl)c1	/	?	0.89µM*	0.032µM*	0.15µM*	?
C/C(=N\O)c1sc(-c2ccccc2)nc1C	?	4µM*	3.2µM*	16µM*	8.5µM*	?
COc1ccc(-c2nc3ccc(C(=O)NCC(OC)OC)cc3nc2-c2ccc(OC)cc2)cc1	-5%	-7%	0%	-15%	-10%	16µM*
N#C/C(=C\c1ccc(OCc2ccc(C(=O)O)cc2)cc1)C(=O)N1CCOCC1	?	?	2.8µM*	1.6µM*	17µM*	?
O=C(Nc1ccc2oc(-c3ccccc3)nc2c1)c1ccncc1	-9%	6%	7%	-61%	-14%	?
CCC1=NN2C(=N)/C(=C\c3cccn3-c3ccc(Cl)cc3)C(=O)N=C2S1	-15%	0%	-1%	-12%	?	?
CN(Cc1nc(-c2cccnc2)no1)S(=O)(=O)c1ccc(Br)cc1	-16%	0%	-7%	-3%	1%	?
